From PubChem BioAssay
EBI2 block = EBI2 (human) antagonism. P32249. EBI2 beta-arrestin recruitment, luminescence, 7a,25-OHC stimulated. inhibition, % at 5 µM. actives 0.81% (n = 360,000). AID 651636; in the data active = inhibition above about 38%;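 note: enzyme fragment complementation signal reports receptor beta-arrestin coupling in cells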
Target sequence (P32249 whole entry, looked up, the tested form may be a part): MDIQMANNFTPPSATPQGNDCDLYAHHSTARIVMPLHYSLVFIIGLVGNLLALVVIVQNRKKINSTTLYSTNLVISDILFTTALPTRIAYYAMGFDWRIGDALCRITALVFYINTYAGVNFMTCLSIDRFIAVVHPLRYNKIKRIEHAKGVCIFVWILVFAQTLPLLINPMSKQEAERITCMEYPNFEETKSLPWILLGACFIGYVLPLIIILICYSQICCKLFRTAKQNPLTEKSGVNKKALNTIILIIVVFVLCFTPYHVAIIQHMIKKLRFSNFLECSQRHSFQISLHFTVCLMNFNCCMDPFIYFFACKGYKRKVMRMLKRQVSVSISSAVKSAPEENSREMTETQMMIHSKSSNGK
SKKanGAS inh = blocks kanamycin growth of S. pyogenes SKKanGAS strain; actives 1.3% (n = 300,000); AID 1662; BacTiter-Glo, 6 h; inhibition, % at 7.5 µM;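 active = mean replicate score, as percent of positive control median, at least 50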;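 note: strain carries kanamycin resistance gene driven by streptokinase promoter and grows in 40 µg/ml kanamycin; loss of luminescence reflects streptokinase promoter inhibition or plain growth inhibition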
TIM10 inh = inhibits growth of TIM10 yeast strain | inhibition, % at 10 µM | actives 1.4% (n = 330,000) | AID 463195 | S. cerevisiae TIM10 strain growth, BacTiter-Glo luminescence, 24 h;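 active = inhibition of 40% or more at the single tested concentration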;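 note: wild-type TIM10 isogenic control strain grown at permissive 25 °C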
tim10-1 inh = growth inhibitors of tim10-1 mutant yeast. AID 463190. inhibition, % at 20 µM. actives 2.2% (n = 330,000). S. cerevisiae tim10-1 ts strain growth, BacTiter-Glo, 24 h;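 active = inhibition of at least 40%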;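 note: mutant grown at 25 °C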
PfHsp90 set2 = reduces growth (ATP signal) of yeast expressing P. falciparum Hsp90; inhibition, % at 9.4 µM; actives 0.32% (n = 310,000); S. cerevisiae expressing PfHsp90, BacTiter-Glo ATP, 48 h; yeast lacking PDR1 and PDR3 efflux regulators;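 active = every replicate shows inhibition above about 80%, whatever the replicate mean, limit read from the data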
tim23-1 inh = growth inhibitors of tim23-1 mutant yeast | S. cerevisiae tim23-1 growth, BacTiter-Glo luminescence, 24 h | inhibition, % at 20 µM | actives 1.3% (n = 330,000) | AID 463212;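 active = growth inhibition of the mutant yeast at or above 50%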;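 note: temperature-sensitive mutant grown at 25 °C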
tim10-1 conf = confirmation of tim10-1 mutant yeast growth inhibitors; actives 56% (n = 7,400); S. cerevisiae tim10-1 ts strain growth, BacTiter-Glo, 24 h; inhibition, % at 20 µM; shares compounds with tim10-1 inh;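 active = inhibition of yeast growth at or above a set limit in either of two repeat tests at 20 µM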;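 note: tim10-1 mutant grown at permissive 25 °C to find synthetic lethal compounds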
Numbers stand for hits. Rows were chosen to be rich in hits. Some 4.7% of all compounds tested hit in one or more screens of this group.

How did COc1ccc(C)cc1NS(=O)(=O)c1ccc(-c2cnc(C3CC3)o2)cc1 do in these assays?
EBI2 block: inactive; SKKanGAS inh: inactive; TIM10 inh: inactive; tim10-1 inh: 43.3; PfHsp90 set2: inactive; tim23-1 inh: inactive; tim10-1 conf: inactive

What do the screens show for `CC(C)NC(=O)Nc1ccc2c(c1)C(=O)N([C@H](C)CO)C[C@H](C)[C@@H](CN(C)C(=O)Nc1ccc3c(c1)OCO3)O2`?
EBI2 block: inactive; TIM10 inh: inactive; tim10-1 inh: inactive; PfHsp90 set2: inactive; tim23-1 inh: inactive

How did CN1C(=O)/C(=C/c2coc3ccc(O)cc3c2=O)SC1=S do in these assays?
EBI2 block: inactive; SKKanGAS inh: inactive; TIM10 inh: inactive; tim10-1 inh: inactive; PfHsp90 set2: inactive; tim23-1 inh: inactive

What do the screens show for `O=C(COC(=O)c1ccc([N+](=O)[O-])s1)Nc1ccc(Cl)cn1`?
EBI2 block: inactive; SKKanGAS inh: inactive; TIM10 inh: inactive; tim10-1 inh: inactive; PfHsp90 set2: inactive; tim23-1 inh: inactive

How did O=c1c2[nH]c3ccccc3c2nc2n1CCS2 do in these assays?
EBI2 block: inactive; SKKanGAS inh: inactive; TIM10 inh: inactive; tim10-1 inh: inactive; PfHsp90 set2: inactive; tim23-1 inh: inactive

What do the screens show for `CCc1cc(C(=O)NNC(=S)Nc2cccc(C)c2)cs1`?
EBI2 block: inactive; SKKanGAS inh: inactive; TIM10 inh: inactive; tim10-1 inh: inactive; PfHsp90 set2: inactive; tim23-1 inh: inactive

What do the screens show for `CCN(CCS(=O)(=O)c1ccc(Cl)cc1)Cc1nc2ccccc2c(=O)[nH]1`?
EBI2 block: inactive; TIM10 inh: inactive; tim10-1 inh: inactive; PfHsp90 set2: inactive; tim23-1 inh: inactive

What do the screens show for `CCCS/C(N)=N/N=C/c1cc(C)ccc1O`?
EBI2 block: inactive; SKKanGAS inh: inactive; TIM10 inh: inactive; tim10-1 inh: inactive; PfHsp90 set2: inactive; tim23-1 inh: inactive

What do the screens show for `Cc1cccc(NC(=O)CSc2nc3ccccc3c3nc(CCc4c(C)n[nH]c4C)nn23)c1`?
EBI2 block: inactive; SKKanGAS inh: inactive; TIM10 inh: inactive; tim10-1 inh: 41.4; tim23-1 inh: inactive; tim10-1 conf: inactive

How did CCN(CC)c1ccc(C2Nc3cccc4cccc(c34)N2)c(O)c1 do in these assays?
EBI2 block: inactive; TIM10 inh: inactive; tim10-1 inh: 43; PfHsp90 set2: inactive; tim23-1 inh: inactive; tim10-1 conf: inactive

Results for COC(=O)C(NC(=O)c1ccc(C)cc1)(Nc1cccc(C)n1)C(F)(F)F (centres undefined) ?
EBI2 block: inactive; SKKanGAS inh: inactive; TIM10 inh: inactive; tim10-1 inh: inactive; PfHsp90 set2: inactive; tim23-1 inh: inactive

Results for COc1ccc(NC(=O)c2cn(CCC#N)nc2-c2cccs2)cc1 ?
EBI2 block: inactive; SKKanGAS inh: inactive; TIM10 inh: inactive; tim10-1 inh: 41; PfHsp90 set2: inactive; tim23-1 inh: inactive; tim10-1 conf: inactive

Results for CC(=O)Nc1ccc(NC(=O)C(OC(=O)c2ccccc2)C(OC(=O)c2ccccc2)C(=O)O)cc1 (centres undefined) ?
EBI2 block: inactive; SKKanGAS inh: inactive; TIM10 inh: inactive; tim10-1 inh: inactive; tim23-1 inh: inactive

What do the screens show for `NNC(=O)c1csc(-c2ncc(C(F)(F)F)cc2Cl)n1`?
EBI2 block: inactive; SKKanGAS inh: inactive; TIM10 inh: inactive; tim10-1 inh: inactive; tim23-1 inh: inactive

How did Cc1nn(-c2nnc(NC3CCCCC3)nn2)c(C)c1Br do in these assays?
EBI2 block: inactive; SKKanGAS inh: inactive; TIM10 inh: inactive; tim10-1 inh: 45; PfHsp90 set2: inactive; tim23-1 inh: inactive; tim10-1 conf: 34

How did O=C(NCCc1ccc(Cl)cc1)C1CCN(S(=O)(=O)c2cccs2)CC1 do in these assays?
EBI2 block: inactive; SKKanGAS inh: inactive; TIM10 inh: inactive; tim10-1 inh: 50; PfHsp90 set2: inactive; tim23-1 inh: inactive; tim10-1 conf: 40

Results for COc1cc(C(=O)Nc2ccc(Cl)c(C(F)(F)F)c2)cc(OC)c1OC ?
EBI2 block: inactive; SKKanGAS inh: inactive; TIM10 inh: inactive; tim10-1 inh: 43; PfHsp90 set2: inactive; tim23-1 inh: inactive; tim10-1 conf: 53

Results for Cc1ccc(C2CN=NC23CCc2ccccc2C3=O)cc1 (centres undefined) ?
EBI2 block: inactive; SKKanGAS inh: inactive; TIM10 inh: inactive; tim10-1 inh: inactive; PfHsp90 set2: inactive; tim23-1 inh: inactive

What do the screens show for `CCC1CCCCN1c1cc(C)nc2cc(-c3cccc(C)c3)nn12` (centres undefined)?
EBI2 block: inactive; SKKanGAS inh: 57.1; TIM10 inh: inactive; tim10-1 inh: 41.9; PfHsp90 set2: inactive; tim23-1 inh: inactive; tim10-1 conf: inactive

How did COc1ccc(CNc2ccc(-c3ccccc3OC)nn2)cc1 do in these assays?
EBI2 block: inactive; SKKanGAS inh: inactive; TIM10 inh: inactive; tim10-1 inh: inactive; tim23-1 inh: inactive

Results for Oc1ccc(CN2CCN(c3ccccc3)CC2)c2cccnc12 ?
EBI2 block: 60; SKKanGAS inh: 55; TIM10 inh: inactive; tim10-1 inh: 66; PfHsp90 set2: inactive; tim23-1 inh: inactive; tim10-1 conf: inactive

What do the screens show for `CCCN1CCN(C(=O)C2CCN(S(=O)(=O)c3c(C)noc3/C=C/c3ccc(C)cc3)CC2)CC1`?
EBI2 block: inactive; SKKanGAS inh: inactive; TIM10 inh: inactive; tim10-1 inh: 54.0; PfHsp90 set2: inactive; tim23-1 inh: inactive; tim10-1 conf: 28.2

How did Clc1ccc(C2Nc3cccc4cccc(c34)N2)cc1 do in these assays?
EBI2 block: inactive; SKKanGAS inh: inactive; TIM10 inh: inactive; tim10-1 inh: inactive; PfHsp90 set2: inactive; tim23-1 inh: inactive

Results for COc1cc(Cn2nnc3ccccc32)cc(Br)c1O ?
EBI2 block: inactive; SKKanGAS inh: inactive; TIM10 inh: inactive; tim10-1 inh: inactive; PfHsp90 set2: inactive; tim23-1 inh: inactive

What do the screens show for `COc1ccc(/C=N/Nc2ncnc3sc4c(c23)CCCC4)cc1OC`?
EBI2 block: inactive; SKKanGAS inh: inactive; TIM10 inh: inactive; tim10-1 inh: 41; PfHsp90 set2: inactive; tim23-1 inh: inactive; tim10-1 conf: inactive

How did COc1cc(CNC2CCCC2)c(Br)cc1OC1CCCC1 do in these assays?
EBI2 block: inactive; SKKanGAS inh: inactive; TIM10 inh: inactive; tim10-1 inh: inactive; PfHsp90 set2: inactive; tim23-1 inh: inactive

How did CCOc1cc(/C=C2/C(=O)N(c3ccccc3)N=C2C)ccc1OC(=O)c1ccco1 do in these assays?
EBI2 block: inactive; SKKanGAS inh: inactive; TIM10 inh: inactive; tim10-1 inh: 40; PfHsp90 set2: inactive; tim23-1 inh: inactive; tim10-1 conf: inactive

What do the screens show for `COc1ccccc1C1CC(c2ccc(NS(C)(=O)=O)cc2)=NN1C(=O)c1ccccc1` (centres undefined)?
EBI2 block: inactive; SKKanGAS inh: inactive; TIM10 inh: inactive; tim10-1 inh: inactive; PfHsp90 set2: inactive; tim23-1 inh: inactive

What do the screens show for `Cc1cc(-c2nc3ccccc3o2)c2ccccc2n1`?
EBI2 block: inactive; SKKanGAS inh: inactive; TIM10 inh: inactive; tim10-1 inh: 40.8; tim23-1 inh: inactive; tim10-1 conf: inactive

What do the screens show for `CC(CNC(=O)COc1ccccc1)OC(=O)Nc1ccc(Cl)c(Cl)c1` (centres undefined)?
EBI2 block: inactive; SKKanGAS inh: inactive; TIM10 inh: inactive; tim10-1 inh: 50; PfHsp90 set2: inactive; tim23-1 inh: inactive; tim10-1 conf: 43
